Measurements taken from PubChem BioAssay (NCATS).
Records with an inconclusive call do not appear. A number with no mark means an inactive call. The source made the active and inactive calls. Calls follow the shape of the dose curve; as a rule, active = well fitted inhibition curve with a large enough effect; inconclusive = small, poorly fitted or top-dose-only effect; inactive = flat fitted curve, though single readings scatter.

Test: P-glycoprotein substrates identified in KB-8-5-11 adenocarcinoma cell line, qHTS therapeutic library screen (AID 1346987); also: nearly all actives have a fitted effect of over 65% in size
Conditions: KB-8-5-11 (P-gp overexpressing) viability, CellTiter-Glo, 72 h; series mostly up to 44.5 µM; activity change, negative = cytotoxicity: at the top concentration
Summary of the method: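 In this qHTS, P-gp-rich KB-8-5-11 cells received library compounds across a concentration range. Viability was quantified by luminescence after 72 h at 37 degree C.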
% is scaled to controls: 0 for no effect and ±100 for the full control effect; potency is read from the fitted curve at half-maximal effect.

| Compound | activity change, negative = cytotoxicity | Potency | outcome |
| --- | --- | --- | --- |
| C=C1C(OC2OCC(O)C(O)C2O)CC2C(C)(C)C(O)CCC2(C)C1CC/C(C)=C\CO (centres undefined) | 4.3% [at 17.3 µM] |  |  |
| C[C@H]1[C@H](O)O[C@@H]2O[C@@]3(C)CC[C@H]4[C@H](C)CC[C@@H]1[C@@]24OO3 |  | 11.6 µM (active) |  |
| C=C1C(OC(=O)/C(C)=C\C)[C@@]23CCC4[C@@](C)(CCC[C@@]4(C)C(=O)O)C2CC[C@H]1C3OC(C)=O (some centres undefined) | -14.1% [at 17.3 µM] |  |  |
| Fc1ccc2nc(CCC#Cc3ccccn3)cn2c1 | -17.2% |  |  |
| Cc1cc(OCc2nnc(SC3CCCC3)n2-c2cccnc2)ccc1-c1ccc(S(C)(=O)=O)cc1 |  | 2.91 µM (active) |  |
| C=C1C[C@@]23CCC4[C@@](C)(CCC[C@@]4(C)C(=O)OC)C2CC[C@@H]1C3 (some centres undefined) | -22% |  |  |
| CC(C)S(=O)(=O)NC[C@H](C)c1ccc(NC(=O)c2cc(F)cc(F)c2)cc1 | -20.4% |  |  |
| C[C@@H]1O[C@@H](O[C@H]2[C@H](OC(=O)[C@]34CCC(C)(C)C[C@H]3C3=CCC5[C@@]6(C)CC[C@H](O[C@@H]7O[C@H](C(=O)O)[C@@H](O)[C@H](O)[C@H]7O[C@@H]7O[C@H](CO)[C@H](O)[C@H](O)[C@H]7O)[C@@](C)(C=O)C6CC[C@@]5(C)[C@]3(C)C[C@H]4O)O[C@H](C)[C@H](O[C@@H]3O[C@H](C)[C@H](O)[C@H](O)[C@H]3O)[C@@H]2O)[C@H](O)[C@H](O)[C@H]1O[C@@H]1OC[C@@H](O)[C@H](O[C@@H]2O[C@H](CO)[C@@H](O)[C@H](O)[C@H]2O)[C@H]1O (some centres undefined) |  |  | inactive [at 5.11 µM] |
| CNC(=O)c1ccccc1Nc1nc(Nc2ccc3c(c2OC)CCC[C@@H](N2CCN(CCO)CC2)C3)ncc1Cl |  | 10.3 µM (active) |  |
